Test results: PubChem BioAssay (NCI)
About 79,000 compounds went through this panel and 15% of them were active in at least one assay; those are over-represented in the sample as a whole. The source made the active and inactive calls. Cut-off read from the data, not from the text of the source: active = growth inhibition above about 70%; inactive = the rest.

Assays:
[1] = NCI Yeast Anticancer Drug Screen. Data for the mec2-1 strain (AID 157); conditions: S. cerevisiae mec2-1 strain, hits give high values
Outline: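 Yeast mec2-1 mutant treated with compound. Readout: growth inhibition vs vehicle controls.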

[2] = NCI Yeast Anticancer Drug Screen. Data for the rad14 strain (AID 159);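 note: 0% = growth of vehicle-treated control cultures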; conditions: S. cerevisiae rad14 strain growth inhibition, hits give high values
Outline: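 Yeast cells carrying a defined DNA-repair defect were exposed to compounds, and growth inhibition was calculated relative to vehicle-treated control cultures.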

[3] = NCI Yeast Anticancer Drug Screen. Data for the sgs1 mgt1 strain (AID 161);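 note: 0% = growth of cultures given vehicle only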; conditions: S. cerevisiae sgs1 mgt1 strain, hits give high values
Outline: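 Inhibition of yeast growth, normalised to vehicle-treated controls, is reported for a strain bearing genetic alterations in DNA damage repair.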

[4] = NCI Yeast Anticancer Drug Screen. Data for the CLN2oe strain (AID 163);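 note: 0% = growth of vehicle-only control cultures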; conditions: S. cerevisiae CLN2oe strain, hits give high values
Outline: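 Read-out: yeast growth inhibition, expressed relative to vehicle-only controls. The strain bears an engineered cell-cycle alteration.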

[5] = NCI Yeast Anticancer Drug Screen. Data for the cln2 rad14 strain (AID 165);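 note: 0% = growth equal to vehicle treated cultures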; conditions: S. cerevisiae cln2 rad14 strain, hits give high values
Outline: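 cln2 rad14 yeast strain; compound exposure; growth inhibition read vs vehicle controls.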

[6] = NCI Yeast Anticancer Drug Screen. Data for the bub3 strain (AID 167); conditions: S. cerevisiae bub3 mutant strain, hits give high values
Outline: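 Compounds were applied to a genetically altered yeast strain carrying a cell-cycle control defect. Growth inhibition was scored against vehicle-treated controls.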

[7] = NCI Yeast Anticancer Drug Screen. Data for the wt2 strain (AID 169);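 note: 0% = growth of vehicle-treated yeast cultures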; conditions: S. cerevisiae wt2 strain growth inhibition, hits give high values
Outline: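 Read-out: growth inhibition versus vehicle-treated control cultures after compound exposure of the yeast strain.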

[8] = NCI Yeast Anticancer Drug Screen. Data for the mlh1 strain (AID 171);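 note: 0% = growth of vehicle-treated control cultures of the same strain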; conditions: S. cerevisiae mlh1 strain growth inhibition, hits give high values
Outline: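 Read-out: growth inhibition versus vehicle controls. Strain: engineered yeast with a defined DNA repair or cell cycle defect, compound-treated.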

[9] = NCI Yeast Anticancer Drug Screen. Data for the mlh1 rad18 strain (AID 175); conditions: S. cerevisiae mlh1 rad18 strain growth inhibition, hits give high values
Outline: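 Yeast w/ defined DNA-repair lesions; compound exposure; growth vs vehicle controls → % inhibition.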

[10] = NCI Yeast Anticancer Drug Screen. Data for the rad18 strain (AID 177); conditions: S. cerevisiae rad18 mutant growth inhibition, hits give high values
Outline: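 Readout: growth inhibition vs vehicle controls. Cells: genetically altered yeast strain, DNA repair defect.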

[11] = NCI Yeast Anticancer Drug Screen. Data for the rad52 strain (AID 147);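 note: 0% = growth of vehicle-treated control cultures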; conditions: S. cerevisiae rad52 mutant growth inhibition, hits give high values
Outline: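 Read-out: growth inhibition versus vehicle-treated controls. Cells were a DNA repair-deficient yeast strain treated with compounds.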

[12] = NCI Yeast Anticancer Drug Screen. Data for the wt1 strain (AID 149);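 note: 0% = growth of vehicle-treated wt1 cultures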; conditions: S. cerevisiae wt1 strain (SPY 50644) growth inhibition, hits give high values
Outline: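 Yeast wt1 strain exposed to compounds; growth inhibition measured relative to vehicle-treated controls.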

[13] = NCI Yeast Anticancer Drug Screen. Data for the rad50EPP+ strain (AID 151);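 note: 0% = growth of vehicle-treated control cultures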; conditions: S. cerevisiae rad50 mutant strain, hits give high values
Outline: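 Growth inhibition read against vehicle controls in rad50EPP+ yeast, a strain altered in DNA damage repair, after compound exposure.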

[14] = NCI Yeast Anticancer Drug Screen. Data for the mgt1 strain (AID 153); conditions: S. cerevisiae mgt1 mutant growth inhibition, hits give high values
Outline: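 mgt1 yeast grown with test compound; read-out is growth inhibition versus vehicle-treated cultures.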

[15] = NCI Yeast Anticancer Drug Screen. Data for the rad50 strain (AID 155);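 note: 0% = growth of vehicle-only cultures of the same strain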; conditions: S. cerevisiae rad50 strain growth inhibition, hits give high values
Outline: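 Yeast carrying a defined DNA repair defect were exposed to test compounds, and growth was compared with vehicle-treated controls to give percent inhibition.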

[16] = NCI Yeast Anticancer Drug Screen. Data for the sgs1 strain (AID 173);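 note: 0% = growth of vehicle-only control cultures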; conditions: S. cerevisiae sgs1 mutant, hits give high values
Outline: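 Read-out: yeast growth inhibition relative to vehicle controls, following compound exposure of a strain with a defined DNA repair/cell cycle alteration.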

[17] = at 5.0 µM (retest, dose inferred, filed as 0.5)
[18] = at 50.0 µM (retest, dose inferred, filed as 5.0)

Measured: growth inhibition

O=CC1(F)CC1(c1ccccc1)c1ccccc1 (centres undefined)
active: [1]; at 100.0 µM 87% | [2]; at 100.0 µM 80% | [6]; at 100.0 µM 89% | [7]; at 100.0 µM 98% | [8]; at 100.0 µM 94% | [10]; at 100.0 µM 94%
inactive: [1]; [17] 6% | [1]; at 11.0 µM -2% | [1]; at 33.0 µM 4% | [1]; [18] 21% | [1]; at 50.0 µM 21% | [2]; at 1.2 µM 0% | [2]; at 3.7 µM 1% | [2]; at 11.0 µM 2% | [2]; at 33.0 µM 7% | [3]; [17] -2% | [3]; [18] 53% | [3]; at 50.0 µM 55.6% | [4]; at 1.2 µM -2% | [4]; at 3.7 µM 1% | [4]; at 11.0 µM 2% | [4]; at 33.0 µM 1% | [4]; at 100.0 µM 25% | [5]; [17] -1% | [5]; [18] 2% | [5]; at 50.0 µM 23.8% | [6]; at 1.2 µM -2% | [6]; at 3.7 µM -4% | [6]; [17] -3% | [6]; at 11.0 µM -6% | [6]; at 33.0 µM -4% | [6]; [18] 11% | [6]; at 50.0 µM 5.65% | [7]; at 1.2 µM -1% | [7]; at 3.7 µM 6% | [7]; at 11.0 µM -2% | [7]; at 33.0 µM 2% | [8]; at 1.2 µM -2% | [8]; at 3.7 µM -3% | [8]; at 11.0 µM -3% | [8]; at 33.0 µM 2% | [9]; [17] -1% | [9]; [18] 14% | [9]; at 50.0 µM 14.2% | [10]; at 1.2 µM -6% | [10]; at 3.7 µM 2% | [10]; at 11.0 µM 3% | [10]; at 33.0 µM 13%

COc1ccc(/C=C2\SC(=S)N(/C=C3\C(=O)N(c4ccccc4)N=C3C)C2=O)cc1OC
inactive: [11]; at 1.2 µM 3% | [11]; at 3.7 µM 8% | [11]; at 11.0 µM 25% | [11]; at 33.0 µM 64% | [12]; at 1.2 µM 3% | [12]; at 3.7 µM 5% | [12]; at 11.0 µM 11% | [12]; at 33.0 µM 48% | [13]; at 1.2 µM -1% | [13]; at 3.7 µM 6% | [13]; at 11.0 µM 24% | [13]; at 33.0 µM 55% | [13]; at 100.0 µM 58% | [14]; at 1.2 µM 1% | [14]; at 3.7 µM 3% | [14]; at 11.0 µM 27% | [15]; at 1.2 µM -5% | [15]; at 3.7 µM -10% | [15]; [17] 5% | [15]; at 11.0 µM 9% | [15]; at 33.0 µM 61% | [15]; [18] 51% | [15]; at 50.0 µM 63.4% | [1]; at 1.2 µM 3% | [1]; at 3.7 µM 4% | [1]; [17] -7% | [1]; at 11.0 µM 18% | [1]; at 33.0 µM 65% | [1]; [18] 52% | [2]; at 1.2 µM 3% | [2]; at 3.7 µM 4% | [2]; at 11.0 µM 26% | [2]; at 33.0 µM 66% | [3]; [17] -4% | [4]; at 1.2 µM -18% | [4]; at 3.7 µM -9% | [4]; at 11.0 µM 3% | [4]; at 33.0 µM 58% | [5]; [17] -5% | [5]; [18] 61% | [5]; at 50.0 µM 50.8% | [6]; at 1.2 µM -2% | [6]; at 3.7 µM 0% | [6]; [17] 5% | [6]; at 11.0 µM 11% | [6]; at 33.0 µM 42% | [6]; [18] 17% | [6]; at 50.0 µM 67.6% | [6]; at 100.0 µM 65% | [7]; at 1.2 µM -2% | [7]; at 3.7 µM 2% | [7]; at 11.0 µM 26% | [8]; at 1.2 µM 0% | [8]; at 3.7 µM 3% | [8]; at 11.0 µM 25% | [9]; [17] 7% | [9]; [18] 67% | [10]; at 1.2 µM 5% | [10]; at 3.7 µM 17% | [10]; at 11.0 µM 37% | [10]; at 33.0 µM 68%
active: [11]; at 100.0 µM 77% | [12]; at 100.0 µM 76% | [14]; at 33.0 µM 79% | [14]; at 100.0 µM 89% | [15]; at 100.0 µM 71% | [1]; at 50.0 µM 73.2% | [1]; at 100.0 µM 80% | [2]; at 100.0 µM 74% | [3]; [18] 83% | [3]; at 50.0 µM 79.2% | [4]; at 100.0 µM 71% | [7]; at 33.0 µM 82% | [7]; at 100.0 µM 89% | [8]; at 33.0 µM 81% | [8]; at 100.0 µM 88% | [9]; at 50.0 µM 76.2% | [10]; at 100.0 µM 74%

ClCCCOc1c(Cl)cc(Cl)cc1Cl
inactive: [11]; at 1.2 µM -2% | [11]; at 3.7 µM 2% | [11]; at 11.0 µM 5% | [11]; at 33.0 µM -3% | [11]; at 100.0 µM 10% | [12]; at 1.2 µM -1% | [12]; at 3.7 µM -2% | [12]; at 11.0 µM -3% | [12]; at 33.0 µM -5% | [12]; at 100.0 µM -1% | [13]; at 1.2 µM -4% | [13]; at 3.7 µM 4% | [13]; at 11.0 µM 13% | [13]; at 33.0 µM 10% | [13]; at 100.0 µM 32% | [14]; at 1.2 µM 0% | [14]; at 3.7 µM -1% | [14]; at 11.0 µM -2% | [14]; at 33.0 µM -1% | [14]; at 100.0 µM 1% | [15]; at 1.2 µM -2% | [15]; at 3.7 µM 4% | [15]; [17] 1% | [15]; at 11.0 µM 5% | [15]; at 33.0 µM 0% | [15]; [18] 13% | [15]; at 50.0 µM -7.15% | [15]; at 100.0 µM 10% | [1]; at 1.2 µM -2% | [1]; at 3.7 µM -2% | [1]; [17] -27% | [1]; at 11.0 µM -2% | [1]; at 33.0 µM -1% | [1]; [18] -12% | [1]; at 50.0 µM 8.65% | [1]; at 100.0 µM 1% | [2]; at 1.2 µM -4% | [2]; at 3.7 µM 2% | [2]; at 11.0 µM 5% | [2]; at 33.0 µM 1% | [2]; at 100.0 µM 13% | [3]; [17] 17% | [3]; [18] 15% | [3]; at 50.0 µM -2.55% | [4]; at 1.2 µM 1% | [4]; at 3.7 µM 0% | [4]; at 11.0 µM 0% | [4]; at 33.0 µM 1% | [4]; at 100.0 µM 5% | [5]; [17] 16% | [5]; [18] 25% | [5]; at 50.0 µM 29.6% | [6]; at 1.2 µM 0% | [6]; at 3.7 µM 1% | [6]; [17] 14% | [6]; at 11.0 µM -2% | [6]; at 33.0 µM -1% | [6]; [18] 13% | [6]; at 50.0 µM 0.6% | [6]; at 100.0 µM 0% | [8]; at 1.2 µM -2% | [8]; at 3.7 µM 0% | [8]; at 11.0 µM 3% | [8]; at 33.0 µM -1% | [8]; at 100.0 µM 9% | [16]; at 1.2 µM -15% | [16]; at 3.7 µM -22% | [16]; at 11.0 µM -21% | [16]; at 33.0 µM -5% | [16]; at 100.0 µM 10% | [9]; [17] 15% | [9]; [18] 60% | [9]; at 50.0 µM 27.1% | [10]; at 1.2 µM -4% | [10]; at 3.7 µM 12% | [10]; at 11.0 µM 12% | [10]; at 33.0 µM -2% | [10]; at 100.0 µM 6%
